Experimental data from PubChem BioAssay AID493011 (Sanford-Burnham Center for Chemical Genomics, 2011).
Among all 330,000 compounds or so, about 1,400 (0.42%) were called active. The sample holds actives, similar compounds and a random draw of the others, so the mix is not that of the screen. Unmarked numbers belong to inactive results.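 How the source made its calls: active means at least 40% inhibition at 20 µM here, with at most 30% in a related deaminase screen; inactive means the rest.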

Biological target: DNA dC->dU-editing enzyme APOBEC-3A (Homo sapiens) (UniProt P31941)
Sequence (P31941 whole entry, looked up): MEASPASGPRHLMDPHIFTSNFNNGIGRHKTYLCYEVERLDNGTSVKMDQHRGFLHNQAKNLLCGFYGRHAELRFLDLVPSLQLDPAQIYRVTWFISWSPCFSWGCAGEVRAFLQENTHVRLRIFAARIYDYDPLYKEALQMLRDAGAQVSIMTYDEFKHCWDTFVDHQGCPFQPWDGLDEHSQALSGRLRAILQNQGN
Assay: APOBEC3A ssDNA deaminase inhibitors, primary screen, selectivity assay for APOBEC3G inhibitor project, biochemical, FAM/TAMRA oligo cleavage fluorescence (AID 493011);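 further: plate controls were A3A with DMSO for no effect and wells lacking A3A enzyme for full effect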
Conditions: recombinant A3A, FAM/TAMRA ssDNA deamination fluorescence; at 20 µM; hits give high values

With C/C(=N\NC(=O)c1cc(-c2ccc(O)cc2)nc2ccccc12)c1cccnc1 as the compound, how does the inhibition read?
The inhibition was -0.382%.

Which inhibition does the source give for O=C(CN1CCOC1=O)N1CCCC(Nc2ccc(F)c(F)c2)C1 (stereo not drawn) here?
The inhibition was -3.28%.

With COc1cccc(NC(=O)CN(C)C(=O)/C=C/c2cc(OC)ccc2OC)c1 as the compound, how does the inhibition read?
Its inhibition is -6.53%.

How did the inhibition turn out when O=C(CN(CC1CCCO1)C(=O)CNS(=O)(=O)c1ccccc1)NCc1ccccc1 (stereo not drawn) was run?
The inhibition was -2.59%.

Which inhibition does the source give for CCc1c(C)nc2ncnn2c1N1CCC(C(=O)NCc2ccc3c(c2)OCO3)CC1 here?
Its inhibition is 2.23%.

CCc1ccc(OCC(O)CN2CCN(CCO)CC2)cc1 (stereo not drawn) was tested. Which inhibition did it give?
Its inhibition is -7.28%.

Which inhibition does the source give for NC(N)=N/N=C/c1ccc(OCc2ccc(Cl)cc2Cl)cc1 here?
Its inhibition is 0.729%.

For COc1ccccc1CNC(=O)CCCN1C(=O)NC2(CCCC2)C1=O, which inhibition is on record?
The inhibition was -3.53%.

How did the inhibition turn out when CC1(C)CC(N2CCN(C(c3ccccc3)c3ccccc3)CC2)=CC(=[N+]2CCCCC2)C1 was run?
The inhibition was 57.4% (active).

With CCCCNC(=O)CCn1nc(-c2ccc(Cl)cc2)ccc1=O as the compound, how does the inhibition read?
The inhibition was -0.453%.

How did the inhibition turn out when O=C(COC(=O)c1ncc(Cl)c(Cl)c1Cl)NNC(=O)c1ccccc1 was run?
Its inhibition is 2.14%.

For N#Cc1ccccc1CN1C(=O)S/C(=C/c2cccn2-c2cccc(C(=O)O)c2)C1=O, which inhibition is on record?
Its inhibition is 74.4% (active).

Which inhibition does the source give for Cc1cc(C(=O)N/N=C/c2ccccn2)c2ccccc2n1 here?
The inhibition was -3.08%.

With COc1ccccc1CCNC(=O)C1CCN(C(=O)/C=C/c2ccccc2)CC1 as the compound, how does the inhibition read?
Its inhibition is 40.4% (active).

Which inhibition does the source give for C/C(N)=C(/C#N)C(=O)COC(=O)C1CCN(C(=O)c2ccc(Cl)cc2)CC1 here?
Its inhibition is -0.831%.

CC(C)(C)NC(=O)c1ccc(Cn2cc(C(F)(F)F)ccc2=O)cc1 was tested. Which inhibition did it give?
The inhibition was -2.36%.

How did the inhibition turn out when CCC(=O)Nc1ccc(Nc2nc(Cl)nc(Nc3ccc(NC(=O)CC)cc3)n2)cc1 was run?
The inhibition was -1.91%.

Which inhibition does the source give for Cc1ccc(CCCOC(=O)C[N+]2(C)CCCCC2)cc1 here?
The inhibition was 75.2% (active).

With N#Cc1c(NC(=O)c2ccc(N3CCOCC3)c([N+](=O)[O-])c2)sc2c1CCCC2 as the compound, how does the inhibition read?
The inhibition was 2.01%.

CCn1c(SCC(=O)Nc2ccc3c(c2)OCCO3)nnc1-c1ccncc1 was tested. Which inhibition did it give?
Its inhibition is -2.5%.

CC1=NN(C(=O)CCc2ccccc2O)C(O)(C(F)(F)F)C1 (stereo not drawn) was tested. Which inhibition did it give?
Its inhibition is 54.8% (active).

For O=C(CSc1nccc(=O)[nH]1)Nc1ccc(N2CCOCC2)c(Cl)c1, which inhibition is on record?
The inhibition was 50% (active).

For Cc1cc(=O)[nH]c(SCc2cc(Cl)ccc2OC(F)F)n1, which inhibition is on record?
The inhibition was -4.15%.

C/C(Cn1nnc2ccccc21)=N\OC(=O)c1cc(F)c(F)cc1Cl was tested. Which inhibition did it give?
The inhibition was -2.44%.

Which inhibition does the source give for COc1ccccc1-c1noc(CSc2nc(C)cc(=O)[nH]2)n1 here?
The inhibition was 53.2% (active).

How did the inhibition turn out when COc1ccc(Cl)cc1NC(=O)COC(=O)c1ccc(Br)o1 was run?
The inhibition was -2.56%.

For O=C(NCCCNCc1ccccc1)c1ccc(/C=N/O)nc1, which inhibition is on record?
Its inhibition is 0.078%.

With COc1cccc(N2CCN(c3ccc4nnc(CCC(=O)N5CCN(C)CC5)n4n3)CC2)c1 as the compound, how does the inhibition read?
The inhibition was -4.98%.

Which inhibition does the source give for CC(=O)Nc1ccc(Nc2cc(C)nc(Nc3ccc(NC(C)=O)cc3)n2)cc1 here?
The inhibition was 52.3% (active).

For Cc1nnsc1S(=O)(=O)Cc1ccccc1Cl, which inhibition is on record?
Its inhibition is -0.082%.

Which inhibition does the source give for COCCCn1c(SCC(=O)Nc2ccccc2)nnc1-c1ccncc1 here?
Its inhibition is 0.275%.

With COc1cc(C(CCN2CCN(c3ccccc3)CC2)c2c(OC)cc(OC)c3ccc(=O)oc23)cc(OC)c1OC (stereo not drawn) as the compound, how does the inhibition read?
The inhibition was -5.74%.

Which inhibition does the source give for COc1ccc2[nH]c(C)c(CCN(Cc3cccs3)C(=S)Nc3ccccc3OC)c2c1 here?
The inhibition was -5.52%.

With CC(C)c1ccc(/C=C2\NC(=O)NC2=O)cc1 as the compound, how does the inhibition read?
The inhibition was 82.8% (active).

O=C(CNC(=O)c1ccc(Br)o1)Nc1ccccc1 was tested. Which inhibition did it give?
The inhibition was -8.36%.

With Cc1ccc(-c2nc(C#N)c(NCCCn3ccnc3)o2)cc1 as the compound, how does the inhibition read?
Its inhibition is 0.374%.

How did the inhibition turn out when CCCCCCn1c(SCC(=O)c2ccccc2)nc2c1c(=O)[nH]c(=O)n2C was run?
Its inhibition is -3.65%.

How did the inhibition turn out when O=C1c2cccc3cccc(c23)C(=O)N1CCCCCc1n[nH]c(=S)o1 was run?
The inhibition was -1.78%.

With COc1ccc(NC(=O)C(NC(C)=O)C(=O)NCc2ccccc2Cl)cc1 (stereo not drawn) as the compound, how does the inhibition read?
Its inhibition is -1.84%.

O=C(Nc1ccc(N2CCOCC2)c(Cl)c1)c1ccc(S(=O)(=O)N2CCOCC2)cc1 was tested. Which inhibition did it give?
Its inhibition is 2.6%.

For Cc1ccc(C2=C/C(=C\c3cccnc3)C(=O)O2)cc1, which inhibition is on record?
Its inhibition is 42.5% (active).

Which inhibition does the source give for O=C(COC(=O)c1ccccc1O)NCc1ccco1 here?
The inhibition was 32.8%.

CC(C)CNC(=O)C(=O)NCc1ccccc1 was tested. Which inhibition did it give?
Its inhibition is 6.28%.

For CC(=O)NCc1ccc(-c2csc(NC(=O)CCCc3nc4ccccc4c(=O)[nH]3)n2)cc1, which inhibition is on record?
Its inhibition is 4.49%.

How did the inhibition turn out when COc1ccc(Cc2nnc(NC(=O)c3ccc(OC)cc3OC)s2)cc1 was run?
Its inhibition is 52.7% (active).

How did the inhibition turn out when Cc1sc(NC(=S)NC(=O)c2cccs2)nc1-c1ccc(CC(C)C)cc1 was run?
The inhibition was 2.88%.

With C=CC1=C(C(=O)O)N2C(=O)[C@@H](NC(=O)/C(=N\OCC(=O)O)c3csc(N)n3)[C@H]2SC1 as the compound, how does the inhibition read?
The inhibition was 13.4%.

Nc1nnc(SCC(=O)Nc2ccc3nc(SCC(=O)Nc4ccccc4)sc3c2)s1 was tested. Which inhibition did it give?
The inhibition was -1.31%.

For CCCn1c(SCC(=O)N2CCc3ccccc32)nnc1-c1ccncc1, which inhibition is on record?
The inhibition was -1.68%.

For Cn1nnnc1NCc1ccc(Cl)c(Cl)c1, which inhibition is on record?
Its inhibition is 1.46%.

Which inhibition does the source give for O=C(NC1CC1)C1CCCN(C(=O)NC2CCCCC2)C1 (stereo not drawn) here?
Its inhibition is -2.29%.

COc1ccccc1C(CNC(=O)c1cccc(S(=O)(=O)Nc2ccc(F)cc2)c1)N(C)C (stereo not drawn) was tested. Which inhibition did it give?
Its inhibition is -4.98%.

How did the inhibition turn out when CC1(C)CC(=O)C(N=Nc2ccc(S(=O)(=O)N3CCCCCC3)cc2)=C(O)C1 was run?
The inhibition was -0.085%.

How did the inhibition turn out when N#Cc1ccsc1NC(=O)CN1CCN(S(=O)(=O)c2cc(Cl)ccc2Cl)CC1 was run?
Its inhibition is 40.6% (active).

For Cc1cnc(C(=O)OCC(=O)NCCCc2ccccc2)cn1, which inhibition is on record?
The inhibition was -5.14%.

O=C(CSc1nc2ccccc2c(=O)[nH]1)Nc1nc(-c2ccc(Br)cc2)cs1 was tested. Which inhibition did it give?
Its inhibition is 44.5% (active).

COc1ccc(CCNC(=O)COC(=O)c2cnc(Cl)c(Cl)c2)cc1 was tested. Which inhibition did it give?
Its inhibition is 4.13%.

How did the inhibition turn out when COc1ccc(-c2ocnc2C(=O)Nc2ccc3c(c2)CCC3)cc1 was run?
The inhibition was -0.367%.
